The source of these data is PubChem BioAssay (Tox21).

SMILES strings stand for the structures. Results filed as inconclusive are left out. A call without a number means that no potency is given here. The source made the active and inactive calls. Calls come from the whole dose curve. Starred links: 1 amine or outer side, 2 acyl side, 3 side chain; linkers in the order of their positions; H or OH if unused. Positions of bridges follow the written chain, without caps; N, C: chain ends. Non-standard residues stand in square brackets, D forms with d. Residues, ends and D or L forms follow the SMILES beside them. *: point of attachment. X5 = NC1=N[C@@H]([C@H](N[*:1])C(=O)[*:2])C[C@H](O)N1; ΔAla(Z-3-ureido) = NC(=O)N/C=C(\N)C(=O)O; β3hOrn = NCCC[C@H](N)CC(=O)*; Dap = NC[C@H](N)C(=O)O
Potency is the fitted concentration of half-maximal effect.

A short description of this assay: qHTS assay for small molecule agonists of the p53 signaling pathway (AID 651631). Note: nearly all actives have a fitted effect of over 15% in size. As to conditions: HCT-116 p53RE-bla reporter, beta-lactamase FRET ratio, 16 h; series mostly up to 73.3 µM. The source says: U.S. Tox21 Program National Center for Advancing Translational Sciences [NCATS] NIH Chemical Genomics Center [NCGC] U.S. Environmental Protection Agency [EPA] National Institutes of Environmental Health Sciences [NIEHS] National Toxicology Program [NTP] U.S. Food and Drug Administration [FDA] Tox21 Assay Overview: p53, a tumor suppressor protein, is activated following cellular insult, including DNA damage and other cellular stresses. The activation of p53 regulates cell fate by inducing DNA repair, cell cycle arrest, apoptosis, or cellular senescence. The activation of p53, therefore, is a good indicator of DNA damage and other cellular stresses. The CellSensor p53RE-bla HCT-116 cell line (Invitrogen) contains a stably integrated beta-lactamase reporter gene under control of the p53 response elements. The activation of the reporter gene under culture conditions can be detected by fluorescence intensity. This cell line was used to screen the Tox21 compound library in a 1536-well plate format and to identify agonists that activate the p53 signaling pathway.
Tox21 Assay Protocol Summary: The p53RE-bla cells were dispensed at 4,000 cells/5 ul/well in 1536-well black wall/clear bottom plates using a Multidrop dispenser. After the assay plates were incubated at a 37 C/5% CO2 incubator for 5 hours, 23 nL of compounds dissolved in DMSO, positive controls or DMSO only was transferred to the assay plate by a pin tool. The plates were incubated at 37 C for 16 hours. After 1 uL of LiveBLAzerTM B/G FRET substrate was added using a Flying Reagent Dispenser, the plates were incubated at room temperature for 2 hours, and fluorescence intensity was measured by an Envision plate reader.
In general terms: Quantitative high-throughput screening tests each substance at several concentrations.
`C[C@H]1C[C@H]2[C@@H]3CCC4=CC(=O)C=C[C@]4(C)[C@@]3(F)[C@@H](O)C[C@]2(C)[C@@]1(O)C(=O)CCl`: the Potency entry was “inactive”.

As for `CCCCC(=O)OCC(=O)[C@]1(O)Cc2c(O)c3c(c(O)c2[C@@H](O[C@H]2C[C@H](NC(=O)C(F)(F)F)[C@H](O)[C@H](C)O2)C1)C(=O)c1c(OC)cccc1C3=O`, the Potency was 4.22 µM (active).

Take `CO[C@H]1[C@@H](O)[C@H](N)[C@@H](O[C@H]2O[C@H]([C@H](C)N)CC[C@H]2N)[C@H](O)[C@@H]1N(C)C(=O)CN`: the Potency result is “inactive”.

Consider `CC[C@H]1OC(=O)[C@H](C)[C@@H](O[C@H]2C[C@@](C)(OC)[C@@H](O)[C@H](C)O2)[C@H](C)[C@@H](O[C@@H]2O[C@H](C)C[C@H](N(C)C)[C@H]2O)[C@](C)(O)C[C@@H](C)[C@@H]2N[C@@H](COCCOC)O[C@@H]([C@H]2C)[C@]1(C)O`, for which the Potency result was “inactive”.

Take `CC[C@@H](C(=O)O)[C@@H]1O[C@@H]([C@@H](C)[C@H](O)[C@H](C)C(=O)[C@H](CC)[C@H]2O[C@]3(C=C[C@@H](O)[C@]4(CC[C@@](C)([C@H]5CC[C@](O)(CC)[C@H](C)O5)O4)O3)[C@H](C)C[C@@H]2C)[C@@H](C)C[C@@H]1C`: the Potency is 3.76 µM (active).

With `C[Se]CCC(N)C(=O)O` (stereo not given), the Potency entry was “inactive”.

For `O=C(O)c1ccc(OCCn2ccnc2)cc1`, the Potency result is “inactive”.

Regarding `CC[C@@]1(O)C(=O)OCc2c1cc1n(c2=O)Cc2cc3c([N+](=O)[O-])cccc3nc2-1`, the Potency is 0.473 µM (active).

Regarding `Cc1cc(Nc2ccccc2C(=O)O)ccc1Cl`, the Potency is 15 µM (active).

As for `OCC(O)COc1ccc(Cl)cc1` (stereo not given), the Potency result is “inactive”.

In the case of `CN(C)C=Nc1c(I)cc(I)c(CCC(=O)O)c1I`, the Potency entry was “inactive”.

With `CC(C)[C@H](N)C(=O)OCC(CO)OCn1cnc2c(=O)[nH]c(N)nc21` (stereo not given in full), the Potency result was “inactive”.

On to `CCCCCCCCCCCCOCCCN`, for which the Potency entry was “inactive”.

In the case of `O=C(c1cc2ccccc2o1)N1CCN(Cc2ccccc2)CC1`, the Potency result was “inactive”.

Take `CCOC(=O)c1cc(-c2ccccc2)nc2ccc(C)cc12`: the Potency result was “inactive”.

In the case of `CCc1ccc(S(=O)(=O)O)cc1`, the Potency entry was “inactive”.

In the case of `O=C1NC(=O)[C@H]2[C@@H]1[C@@H]1C=C[C@H]2C1`, the Potency entry was “inactive”.

For `COc1cc2c(cc1OC)[C@@H](c1ccccc1)CN(C)CC2`, the Potency entry was “inactive”.

With `CN1c2c(nc(N)[nH]c2=O)NCC1CNc1ccc(C(=O)NC(CCC(=O)O)C(=O)O)cc1` (stereo not given), the Potency entry is “inactive”.

As for `CC1(C)[C@@H]2CC[C@@]1(C)[C@H](OC(=O)CSC#N)C2`, the Potency entry was “inactive”.

With `NCCC[C@H](N)CC(=O)N[C@H]1CNC(=O)[C@H]([C@H]2C[C@H](O)NC(N)=N2)NC(=O)/C(=C/NC(N)=O)NC(=O)[C@H](CO)NC(=O)[C@H](CO)NC1=O` (β3hOrn-[Dap]SS[ΔAla(Z-3-ureido)][X5]; lactam 1-C), the Potency entry was “inactive”.

`CCOc1ccc(N=C(C)Nc2ccc(OCC)cc2)cc1`: the Potency result was “inactive”.

As to `OC[C@H]1O[C@@H](n2cnc3c2NC=NC[C@H]3O)C[C@@H]1O`, the Potency result is “inactive”.

Regarding `CCCc1ccc(C(=O)O)cc1`, the Potency result is “inactive”.

As for `CCC(=O)OCC(=O)[C@@]1(OC(=O)CC)[C@H](C)C[C@H]2[C@@H]3CCC4=CC(=O)C=C[C@]4(C)[C@@]3(F)[C@@H](O)C[C@@]21C`, the Potency entry was “inactive”.

With `C#CCOc1ccc2c(C)cc(=O)oc2c1`, the Potency result was “inactive”.

`CO[C@H]1O[C@@H]2O[C@@]3(C)CC[C@H]4[C@H](C)CC[C@@H]([C@H]1C)[C@@]24OO3`: the Potency result was “inactive”.

For the molecule `CCCCCCCCCCCCCC[n+]1ccc(C)cc1`, the Potency is 23.7 µM (active).

For the molecule `OC(CN1CCCCC1)c1cc(-c2ccccc2)on1` (stereo not given), the Potency entry was “inactive”.

For `O=C[C@H](O)[C@@H](O)[C@H](O[C@H]1O[C@H](CO)[C@@H](O[C@H]2O[C@H](CO)[C@@H](O)[C@H](O)[C@H]2O)[C@H](O)[C@H]1O)[C@H](O)CO`, the Potency entry is “inactive”.

Regarding `CC(C)(C)CC(C)(C)c1cc(Cc2cc(C(C)(C)CC(C)(C)C)cc(-n3nc4ccccc4n3)c2O)c(O)c(-n2nc3ccccc3n2)c1`, the Potency result was “inactive”.

In the case of `CCCCCCCCCCCCCCCCCC(=O)[O][Al]`, the Potency result was “inactive”.

As to `CCC(=O)OCC(=O)[C@@]1(OC(=O)CC)[C@H](C)C[C@H]2[C@H]3[C@H]([C@@H](O)C[C@@]21C)[C@@]1(C)C=CC(=O)C=C1C[C@H]3Cl`, the Potency entry is “inactive”.

Consider `COc1ccc(CCNCC(O)COc2cccc(C)c2)cc1OC` (stereo not given), for which the Potency entry is “inactive”.

In the case of `CC[N+](C)(C)Cc1ccccc1Br`, the Potency entry is “inactive”.

On to `NC(=O)OCC(O)COc1ccc(Cl)cc1` (stereo not given), for which the Potency entry was “inactive”.

`CC(C)(CO)[C@@H](O)C(=O)NCCC(=O)NCCSSCCNC(=O)CCNC(=O)[C@H](O)C(C)(C)CO`: the Potency result is “inactive”.

As for `O=C(O)c1nc(=O)[nH]c(=O)[nH]1`, the Potency result was “inactive”.

`COc1ccc2c(=O)c(C)c(-c3ccccc3)oc2c1CN(C)C`: the Potency result is “inactive”.

As to `NCCCC[C@H](NC(=O)[C@@H]1CCCN1C(=O)[C@@H]1CSSC[C@H](N)C(=O)N[C@@H](Cc2ccccc2)C(=O)N[C@@H](Cc2ccccc2)C(=O)N[C@@H](CCC(N)=O)C(=O)N[C@@H](CC(N)=O)C(=O)N1)C(=O)NCC(N)=O`, the Potency entry was “inactive”.
